Source: PubChem BioAssay (EPA / NIEHS)
Calls of active or inactive are those of the source. Rule for the calls: active = hit-call score of the fitted dose curve at least 0.9, where 1 is the maximum; inactive = score below 0.9.

Tests used:
[1] = target: Paired box protein Pax-6 (Homo sapiens) (UniProt P26367); assay: ATG_Pax6_CIS: Attagene CIS-FACTORIAL HepG2 Assay for human Paired Box 6 (PAX6) (AID 2282956); conditions: HepG2 CIS-FACTORIAL PAX6 reporter transcription, RNA readout; actives raise or lower the signal
Paired box protein Pax-6 (Homo sapiens), sequence (P26367 whole entry, looked up): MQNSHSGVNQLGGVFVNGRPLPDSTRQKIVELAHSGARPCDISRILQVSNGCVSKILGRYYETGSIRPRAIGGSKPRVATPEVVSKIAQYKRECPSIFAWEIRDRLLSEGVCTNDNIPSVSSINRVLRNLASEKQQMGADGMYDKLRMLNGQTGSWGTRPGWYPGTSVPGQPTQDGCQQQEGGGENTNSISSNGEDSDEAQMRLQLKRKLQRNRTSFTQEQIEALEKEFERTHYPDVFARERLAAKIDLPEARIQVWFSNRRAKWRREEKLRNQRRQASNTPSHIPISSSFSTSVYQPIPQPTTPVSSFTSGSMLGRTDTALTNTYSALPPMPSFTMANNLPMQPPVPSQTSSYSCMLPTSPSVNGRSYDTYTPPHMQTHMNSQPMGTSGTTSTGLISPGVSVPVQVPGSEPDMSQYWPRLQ
Outline: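 After twenty-four hours of chemical exposure, transfected HepG2 cells are harvested for RNA. Cis-promoter reporter transcripts are amplified, fluorescently labelled and sized by capillary electrophoresis, with gain and loss of signal scored against DMSO.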

[2] = ATG_PXRE_CIS: Attagene CIS-FACTORIAL HepG2 Assay for human Pregnane X Receptor Element (PXRE) (AID 2282957); conditions: HepG2 Attagene CIS-FACTORIAL PXRE reporter, mRNA; actives raise or lower the signal
Outline: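 Cis-element reporter mRNA in human hepatoma HepG2 cells is measured 24 h post-dosing by RT-PCR, primer-extension labeling and capillary electrophoresis; gain or loss of signal is fitted relative to DMSO.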

[3] = ATG_PPRE_CIS: Attagene CIS-FACTORIAL HepG2 Assay for human Peroxisome Proliferator-activated Response Element (PPRE) (AID 2282958); conditions: HepG2 PPRE cis-element reporter, Attagene transcription factor profiling; actives raise or lower the signal
Outline: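 HepG2, transient MRTU transfection (cis promoter elements, endogenous TFs). 24 h dosing. RNA → oligo(dT) RT → PCR → 6-FAM primer extension → HpaI digest → CE. Bidirectional fit vs DMSO.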

[4] = ATG_RORE_CIS: Attagene CIS-FACTORIAL HepG2 Assay for human RAR-related Orphan Receptor Element (RORE) (AID 2282959); conditions: HepG2 Attagene cis-factorial RORE reporter, mRNA; actives raise or lower the signal
Outline: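 Transient MRTU transfection of human HepG2 liver cells (FuGene 6); 24 h compound exposure; TriZol RNA, oligo(dT) RT, PCR, FAM labeling, HpaI cut, CE fragment analysis. DMSO = negative control/baseline.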

[5] = ATG_Sox_CIS: Attagene CIS-FACTORIAL HepG2 Assay for human SRY-box transcription factor (SOX) (AID 2282960); conditions: HepG2 Attagene cis-factorial SOX reporter, mRNA; actives raise or lower the signal
Outline: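 Endogenous factor activity in human liver HepG2 cells carrying transfected cis-regulated reporter units. RNA taken 24 h post-dose, reverse-transcribed, PCR-amplified and sized by capillary electrophoresis. Gain or loss of signal fitted relative to DMSO.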

[6] = target: Transcription factor Sp1 (Homo sapiens) (UniProt P08047); assay: ATG_Sp1_CIS: Attagene CIS-FACTORIAL HepG2 Assay for human Specificity Protein 1 (Sp1) (AID 2282961); conditions: HepG2 Sp1 cis-reporter transcription, actives raise or lower the signal
Transcription factor Sp1 (Homo sapiens), sequence (P08047 whole entry, looked up): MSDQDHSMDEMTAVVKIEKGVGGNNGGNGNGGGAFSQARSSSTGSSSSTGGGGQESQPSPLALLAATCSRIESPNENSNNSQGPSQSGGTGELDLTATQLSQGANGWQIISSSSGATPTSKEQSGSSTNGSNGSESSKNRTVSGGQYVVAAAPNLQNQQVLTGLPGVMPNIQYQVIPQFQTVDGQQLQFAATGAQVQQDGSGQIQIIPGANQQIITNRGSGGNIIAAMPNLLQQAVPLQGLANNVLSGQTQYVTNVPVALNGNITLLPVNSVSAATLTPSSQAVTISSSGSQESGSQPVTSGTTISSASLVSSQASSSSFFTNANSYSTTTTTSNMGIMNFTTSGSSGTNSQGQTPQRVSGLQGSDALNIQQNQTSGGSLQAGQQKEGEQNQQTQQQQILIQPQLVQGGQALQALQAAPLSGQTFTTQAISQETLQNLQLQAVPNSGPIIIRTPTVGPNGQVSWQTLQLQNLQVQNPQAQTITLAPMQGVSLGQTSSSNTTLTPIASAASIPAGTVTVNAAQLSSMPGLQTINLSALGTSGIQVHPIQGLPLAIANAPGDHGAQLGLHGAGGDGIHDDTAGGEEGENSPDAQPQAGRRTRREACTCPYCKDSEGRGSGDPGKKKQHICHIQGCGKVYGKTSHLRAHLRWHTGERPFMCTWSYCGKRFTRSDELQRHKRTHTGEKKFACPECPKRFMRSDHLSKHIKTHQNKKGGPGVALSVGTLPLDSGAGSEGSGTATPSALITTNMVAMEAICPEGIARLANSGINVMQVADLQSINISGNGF
Outline: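 Transient MRTU-transfected HepG2, 24 h compound exposure. Total RNA → oligo(dT) RT → PCR of reporter → 6-FAM primer extension → HpaI digest → CE. Endpoint fitted both directions vs DMSO.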

[7] = ATG_SREBP_CIS: Attagene CIS-FACTORIAL HepG2 Assay for human Sterol Regulatory Element Binding (SREBP) (AID 2282962); conditions: HepG2 Attagene cis-factorial SREBP reporter, mRNA; actives raise or lower the signal
Outline: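 Twenty-four hours after chemical dosing of transfected HepG2 cultures, reporter RNA was converted to cDNA, amplified, end-labelled with 6-FAM and resolved by capillary electrophoresis. Responses were fitted relative to DMSO.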

[8] = target: Signal transducer and activator of transcription 3 (Homo sapiens) (UniProt P40763); assay: ATG_STAT3_CIS: Attagene CIS-FACTORIAL HepG2 Assay for human Signal Transducer and Activator of Transcription 3 (STAT3) (AID 2282963); conditions: HepG2, Attagene cis-factorial STAT3 reporter transcription; actives raise or lower the signal
Signal transducer and activator of transcription 3 (Homo sapiens), sequence (P40763 whole entry, looked up): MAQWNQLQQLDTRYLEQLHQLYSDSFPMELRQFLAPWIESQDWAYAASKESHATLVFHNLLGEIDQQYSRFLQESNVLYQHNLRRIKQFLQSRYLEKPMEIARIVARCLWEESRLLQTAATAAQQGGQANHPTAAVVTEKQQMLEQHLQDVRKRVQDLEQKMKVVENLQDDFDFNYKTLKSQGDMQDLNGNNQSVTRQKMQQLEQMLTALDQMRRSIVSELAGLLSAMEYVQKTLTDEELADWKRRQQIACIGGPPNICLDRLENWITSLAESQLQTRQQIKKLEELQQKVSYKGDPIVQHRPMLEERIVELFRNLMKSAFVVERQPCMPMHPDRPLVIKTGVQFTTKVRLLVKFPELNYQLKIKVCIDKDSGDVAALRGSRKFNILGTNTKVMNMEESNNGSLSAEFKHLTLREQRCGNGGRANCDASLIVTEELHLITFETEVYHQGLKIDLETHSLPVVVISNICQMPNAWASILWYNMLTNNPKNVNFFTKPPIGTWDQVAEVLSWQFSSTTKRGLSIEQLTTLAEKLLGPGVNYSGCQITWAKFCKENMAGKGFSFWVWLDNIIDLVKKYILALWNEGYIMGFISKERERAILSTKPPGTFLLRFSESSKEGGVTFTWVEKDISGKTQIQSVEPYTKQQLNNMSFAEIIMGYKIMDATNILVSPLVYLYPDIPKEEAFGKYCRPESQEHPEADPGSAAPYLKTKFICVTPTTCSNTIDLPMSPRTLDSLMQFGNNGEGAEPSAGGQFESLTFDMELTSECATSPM
Outline: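 HepG2 cells transiently transfected with multiple cis-element-driven reporter units report endogenous transcription factor activity. After 24 h compound exposure, reporter mRNA is measured by RT-PCR, 6-FAM labelling, HpaI digestion and capillary electrophoresis. Fitted bidirectionally versus DMSO.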

[9] = ATG_TA_CIS: Attagene CIS-FACTORIAL HepG2 Assay for human TA Basal Promoter (AID 2282964); conditions: HepG2 Attagene CIS-factorial TA basal promoter reporter; actives raise or lower the signal
Outline: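 Transfected HepG2, 24 h compound exposure; RNA → RT-PCR → FAM primer extension → HpaI cut → CE fluorescence. Gain/loss-of-signal fitted against DMSO negative control. Background-control readout.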

[10] = ATG_TCF_b_cat_CIS: Attagene CIS-FACTORIAL HepG2 Assay for human T-Cell-Factor with beta-catenin (TCF/b-cat) (AID 2282965); conditions: HepG2 TCF/beta-catenin cis-reporter transcription, actives raise or lower the signal
Outline: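 HepG2 cells transiently transfected with cis-promoter-driven multiplexed reporter units; reporter mRNA measured 24 h after dosing by RT-PCR, FAM labelling, HpaI digestion and capillary electrophoresis. Bidirectional fitting relative to DMSO baseline.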

Measured: AC50

CC=CC=CCOC(=O)C(C)C
active: [2] 25 µM
inactive: all other assays above

O=C(O)CCCCCCCCC(=O)O
not listed: [9]
inactive: all other assays above

CS(=O)(=O)c1ccc(C2=C(c3ccccc3)C(=O)OC2)cc1
active: [2] 20.1 µM
not listed: [9]
inactive: all other assays above

CN(C)C(=S)SC(=S)N(C)C
active: [2] 73.8 µM | [3] 46.2 µM
not listed: [9]
inactive: all other assays above

CCOc1ccccc1O
inactive: all assays above

O=C(CC(=O)c1ccccc1)c1ccccc1
active: [1] 100 µM | [2] 25.3 µM | [3] 3.67 µM | [4] 26.7 µM | [5] 100 µM | [6] 94.3 µM | [7] 67.7 µM
inactive: [8] | [9] | [10]

Cc1[nH]c(=O)c(C#N)cc1-c1ccncc1
inactive: all assays above

Nc1ccc(NCCO)c([N+](=O)[O-])c1
not listed: [9]
inactive: all other assays above

COC(C)(C)CCCC(C)CC=O (configuration not stated)
inactive: all assays above

C=Cc1ccc(C(C)(C)C)cc1
active: [2] 27.4 µM
inactive: all other assays above

OCCc1ccccc1
inactive: all assays above

CCOCCOCCOCC
inactive: all assays above

CCCCCCCCCCCCCCN(CCO)CCO
active: [2] 2.92 µM | [6] 11.1 µM | [7] 7.35 µM
inactive: all other assays above

CN1C(=O)c2ccccc2C1=O
inactive: all assays above

COc1cc(CCC(C)=O)ccc1O
inactive: all assays above

CC(C)(C)OC(=O)c1ccc(O)cc1
active: [3] 87.7 µM | [4] 72.5 µM
inactive: all other assays above

CC(C)CCCCCCCCCCCCCCC(=O)O
inactive: all assays above

ClC(c1ccccc1)(c1ccccc1)c1ccccc1
active: [2] 2.59 µM
inactive: all other assays above

CCCCCCCCCC(=O)OC
inactive: all assays above

CC(C)(C)c1ccc(C(=O)O)cc1
not listed: [9]
inactive: all other assays above

ON=C1CCCCC1
inactive: all assays above

O=C(O)c1ccc(O)cc1
inactive: all assays above

c1ccc2cc(Nc3ccc(Nc4ccc5ccccc5c4)cc3)ccc2c1
active: [4] 5.31 µM
inactive: all other assays above

CC(C)CC(C)CC(O)CC(C)C (configuration not stated)
inactive: all assays above

Nc1ccc(N)c2c1C(=O)c1ccccc1C2=O
active: [3] 4.05 µM
inactive: all other assays above

CC(C)CCOC(=O)c1ccccc1
not listed: [9]
inactive: all other assays above

CCCCCCCCCCCCCCCC(=O)OC/C=C(C)/C=C/C=C(C)/C=C/C1=C(C)CCCC1(C)C
active: [2] 3.09 µM
inactive: all other assays above

O=C1OC(=O)c2c(Br)c(Br)c(Br)c(Br)c21
not listed: [5] | [10]
inactive: all other assays above

FC(F)(F)COCC(F)(F)F
not listed: [5]
inactive: all other assays above

CC1C2CC(CC2C2CCCC(O)C2)C1(C)C (configuration not stated)
active: [2] 3.04 µM
not listed: [6]
inactive: all other assays above

CC(=O)Nc1ccc(C(=O)CCl)cc1
active: [1] 9 µM | [5] 8.57 µM | [7] 8.67 µM
not listed: [6] | [9]
inactive: all other assays above

CCCC1O[C@@H]2C[C@H]3[C@@H]4CCC5=CC(=O)C=C[C@]5(C)[C@H]4[C@@H](O)C[C@]3(C)[C@]2(C(=O)CO)O1 (some centres not stated)
active: [2] 4.12 µM | [10] 100 µM
not listed: [6] | [9]
inactive: all other assays above

O=C(c1ccccc1)C(O)c1ccccc1 (configuration not stated)
active: [2] 57 µM
not listed: [5]
inactive: all other assays above

C=C(CC(=O)O)C(=O)O
not listed: [5]
inactive: all other assays above

O=C(CS)OCCOC(=O)CS
active: [2] 37.8 µM | [3] 19.7 µM
not listed: [5]
inactive: all other assays above

Clc1cc(Cl)c(-c2c(Cl)c(Cl)cc(Cl)c2Cl)cc1Cl
active: [2] 3.45 µM | [6] 50 µM | [7] 50 µM
not listed: [9]
inactive: all other assays above

CC1(C)CCC[C@]2(C)[C@H]3CCO[C@]3(C)CC[C@@H]12
active: [2] 7.46 µM | [4] 100 µM | [7] 145 µM
not listed: [6]
inactive: all other assays above

CCCC[P+](CCCC)(CCCC)CCCC
not listed: [6] | [10]
inactive: all other assays above

Nc1ccc2c(O)cc(S(=O)(=O)O)cc2c1
not listed: [5]
inactive: all other assays above

COc1ccc(OC)c(N=Nc2c(O)ccc3ccccc23)c1
active: [2] 3.46 µM
not listed: [6]
inactive: all other assays above

Cc1ccc(C)o1
not listed: [6]
inactive: all other assays above

COc1ccc(N=Nc2cc(C)c(N=Nc3ccc(S(=O)(=O)O)cc3)cc2OC)cc1
inactive: [3] | [5] | [10]
active: [1] 100 µM | [2] 23.1 µM | [4] 8.45 µM | [7] 162 µM | [8] 162 µM

CCCCSCCCC
not listed: [9]
inactive: all other assays above

O=C1OC[C@H](Cc2cccc(O)c2)[C@H]1Cc1cccc(O)c1
active: [2] 5.12 µM
not listed: [5] | [10]
inactive: all other assays above

CCCCCCCCSCCO
active: [2] 25 µM
not listed: [6]
inactive: all other assays above

OCCCCC(O)CO (configuration not stated)
not listed: [6] | [10]
inactive: all other assays above

[Cl][Au]([Cl])[Cl]
not listed: [9]
inactive: all other assays above

CCCCCCC(=O)c1ccccc1
active: [2] 43.2 µM
not listed: [9]
inactive: all other assays above

Clc1ccc(C(c2ccccc2Cl)C(Cl)Cl)cc1 (configuration not stated)
inactive: [1] | [7] | [9]
active: [2] 1.5 µM | [3] 31.9 µM | [4] 27.3 µM | [6] 52.7 µM | [8] 161 µM

C1CCCCC1
not listed: [9]
inactive: all other assays above

COc1cc([C@@H]2c3cc4c(cc3[C@@H](O[C@@H]3O[C@@H]5CO[C@@H](C)O[C@H]5[C@H](O)[C@H]3O)[C@H]3COC(=O)[C@H]23)OCO4)cc(OC)c1O
active: [2] 35.2 µM
not listed: [9]
inactive: all other assays above
